HP1b chromo inh: HP1-beta chromodomain-methylated histone interaction inhibition | AID 540317 | Potency, µM (highest dose often 114 µM), for inactives: at the highest dose activity change, negative = inhibition, most hits filed as inhibitors | AlphaScreen HP1-beta / biotin-H3K9me3 peptide binding | 390,000 tested, 0.56% active; note: nearly all actives have a fitted effect of over 70% in size
Target sequence (P83916 whole entry, looked up): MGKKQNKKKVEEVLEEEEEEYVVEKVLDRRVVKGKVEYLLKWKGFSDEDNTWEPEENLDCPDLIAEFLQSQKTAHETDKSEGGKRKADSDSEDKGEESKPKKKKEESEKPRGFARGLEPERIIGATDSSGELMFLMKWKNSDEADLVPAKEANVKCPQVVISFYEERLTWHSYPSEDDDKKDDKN
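AlphaScreen: HP1-beta (50 nM) preformed 30 min with biotin-H3(1-18)K9me3 peptide (50 nM) in PBS pH 7.4, 0.01% Tween-20. Compound added for 30 min at RT, then streptavidin donor/nickel chelate acceptor beads (10 ug/mL) for 30 min.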
BAZ2B block: blocks human BAZ2B; Q9UIF8; AlphaScreen BAZ2B-H3K14Ac peptide displacement; Potency, µM (series often up to 114 µM), for the others: top-dose activity change, negative = inhibition, most hits filed as inhibitors; 360,000 tested, 4.4% active; AID 504333; note: % is set by controls: 0 for no effect and ±100 for the full control effect; nearly all actives have a fitted effect of over 60% in size
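AlphaScreen luminescence quantifies BAZ2B engagement of H3K14Ac peptide; the protein and biotinylated peptide are both at 50 nM final, buffer PBS pH 7.4 with 0.01% Tween-20, all steps at room temperature.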
Sfp inh: blocks B. subtilis Sfp PPTase activity. Q9F4F7. Biochemical Sfp PPTase activity, qHTS. Potency, µM, for inactives: largest response in the series, negative = inhibition, usual class: inhibitors. 310,000 tested, 3.5% active. AID 1490;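 note: the enzyme is Sfp with the accession as filed and its product quenches rhodamine fluorescence; 0% = enzyme reaction without inhibitor and -100% = no enzyme wells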
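Reaction rates are the 30-min fluorescence difference (ex 525, em 598 nm) in wells containing 15 nM Sfp, 5 uM rhodamine-CoA and 12.5 uM BHQ-2-YbbR at pH 7.6 with 10 mM MgCl2.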
L3MBTL1 block: L3MBTL1 (human) inhibition. Q9Y468. AlphaScreen L3MBTL1–H3K9me1 peptide binding. Potency, µM (top dose mostly 57.1 µM), inactives show at the highest dose activity, negative = inhibition, usual class: inhibitors. 230,000 tested, 0.66% active; note: % is set by controls: 0 for no effect and ±100 for the full control effect; nearly all actives have a fitted effect of over 60% in size
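Displacement of a biotinylated histone H3(1-15) peptide monomethylated at Lys9 (75 nM) from L3MBTL1 (50 nM) was measured by AlphaScreen after a 30 min room-temperature compound incubation; cefsulodin titration served as intraplate control.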
JMJD2A Tudor: blocks the human JMJD2A Tudor domain. O75164. AlphaScreen JMJD2A-Tudor / H3K4me3 peptide binding. Potency, µM (series often up to 114 µM), inactives show at the highest dose activity change, negative = inhibition, most hits filed as inhibitors. 390,000 tested, 4.4% active; note: % is set by controls: 0 for no effect and ±100 for the full control effect; nearly all actives have a fitted effect of over 50% in size
G9a block: inhibitors of human histone lysine methyltransferase G9a. Potency, µM (highest dose often 102 µM), without a hit: at the highest dose activity, negative = inhibition, usual class: inhibitors. 350,000 tested, 8.8% active. AID 504332. Q96KQ7. G9a H3K9 monomethylation, AlphaScreen, 2 h; note: % is set by controls: 0 for no effect and ±100 for the full control effect; nearly all actives have a fitted effect of over 75% in size
Target sequence (Q96KQ7 913-1193 limits assumed): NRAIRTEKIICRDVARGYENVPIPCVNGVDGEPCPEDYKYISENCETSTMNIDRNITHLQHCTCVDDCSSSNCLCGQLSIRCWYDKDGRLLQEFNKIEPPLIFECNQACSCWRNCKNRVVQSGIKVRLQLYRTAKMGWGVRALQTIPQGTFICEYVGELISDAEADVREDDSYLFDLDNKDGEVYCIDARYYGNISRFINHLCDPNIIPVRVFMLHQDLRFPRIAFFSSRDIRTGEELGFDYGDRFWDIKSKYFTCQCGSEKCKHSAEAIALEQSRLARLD
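Quantitative HTS format: methyltransferase activity on a biotin-tagged H3K9 peptide is measured by AlphaScreen, using a rabbit anti-monomethyl-H3K9 antibody with streptavidin donor and anti-IgG acceptor beads. Final levels are 20 nM enzyme, 500 nM peptide, 20 uM SAM; 2 h RT.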
* hit, by the source's call; ? = inconclusive; . = no result shown; [ ] = another dose, or the depositor's remark. A selection: hits, their analogues and other compounds. The true share with any hit is near 12%. Calls come from the whole dose curve; as a rule, active = well fitted curve in the direction sought with a large enough effect; inconclusive = small, poorly fitted or top-dose-only effect, or another doubt; inactive = no such curve, though single readings can be large; an effect the other way counts as inactive or inconclusive. Potency is the fitted concentration of half-maximal effect.

SMILES	HP1b chromo inh	BAZ2B block	Sfp inh	L3MBTL1 block	JMJD2A Tudor	G9a block
COC(=O)c1ccc(CNCC(O)COc2ccc(-c3ccccc3)cc2)cc1 (stereo unspecified)	13%	-13%	-7%	.	-15%	8%
O=C(/C=C/c1ccco1)Nc1ccccc1N1CCCC1	-16%	?	?	-16%	?	45µM*
CCN1CCN(C(c2cc(OC)c(OC)c(OC)c2)c2nnnn2C(C)C)CC1 (stereo unspecified)	39%	50µM*	1%	.	-27%	?
CCC(CC)C(=O)NN(C(=O)c1ccncc1)C1CC(=O)N(c2ccccc2)C1=O (stereo unspecified)	19%	5%	3%	3%	-15%	-2%
S=c1[nH]ccn1CCc1ccccc1	-28%	27%	-23%	.	?	10µM*
Cc1ccc(-n2c(C)cc(C3N=C(N)Nc4nc5ccccc5n43)c2C)c(C)c1 (stereo unspecified)	?	40µM*	?	.	40µM*	5%[12.7 µM]
CC1CCC/C(=N\NS(=O)(=O)c2ccccc2)C1 (stereo unspecified)	21%	1%	7%	-3%	-3%[11.4 µM]	32µM*
N#CC(c1nc2ccccc2nc1N1CCCCC1)S(=O)(=O)c1ccc(Cl)cc1 (stereo unspecified)	.	?	8%	.	.	?
O=C(OC(C(=O)NCc1ccco1)c1ccc(Cl)cc1)c1cccs1 (stereo unspecified)	26%	-21%	12%	.	0%	23%[12.7 µM]
CCC(C)NCCOc1ccccc1C (stereo unspecified)	?	50µM*	56µM*	4%	3.2µM*	2.8µM*
CCOC(=O)C1CCCN(Cc2ccc(OC)c(OCc3ccccc3)c2)C1 (stereo unspecified)	?	-39%	-12%	-2%	28µM*	45µM*
O=C(Nc1nc2c(F)cccc2s1)c1ccco1	44%	-4%	14%	11%	1%	22%
O=C(C[C@@H]1C/C=C\C[C@@H](Cc2ccc(F)cc2)C(=O)OCCNC1=O)NCCO	45%	.	.	6%	-13%	.
Cc1sc(NC(=O)c2ccco2)c(C(c2ccc(F)cc2)N2CCN(C)CC2)c1C (stereo unspecified)	?	50µM*	-14%	-17%	56µM*	45µM*
CCN(CC)C(=O)C1CCN(c2ncnc3c2cnn3-c2ccc(C)cc2C)CC1	24%	0%	56µM*	-6%	-5%[11.4 µM]	-17%[59 µM]
Cc1oc2c(Cl)c(Cl)c(O)c(CN(C)C)c2c1C(=O)c1ccc(Cl)cc1	-5%	45µM*	-28%	-28%	?	?
CCCOC(=O)c1cc(-c2ccc(C=O)o2)ccc1Cl	11%	2%	-19%	4%	-3%	?
CC(C)Oc1ccc(C(=O)CCN2CCCCC2)cc1	54%	-4%	-20%	0%	-24%	7.9µM*
Oc1nc(-c2ccc(Br)cc2)n2ccncc12	12%	-9%	56µM*	14%	-23%	.
C#CCCCO/N=C1/C[C@@H](O)[C@@H](O)[C@@H]2[C@@H]3C(=O)N(c4cccc(Oc5ccccc5)c4)C(=O)[C@H]3CC[C@@H]12	.	.	17%	.	.	.
N#Cc1cccc(-c2nc(NCc3ccccc3)c3ccccc3n2)c1	.	.	16%	.	.	1%[0.501 µM]
O=C(N/N=C/c1cc([N+](=O)[O-])ccc1O)c1cc(-c2ccccc2)nc2ccccc12	9%	32µM*	?	?	?	?
COc1cccc(CNC(=O)CC2C(=O)NCCN2CCCc2ccccc2)c1 (stereo unspecified)	25%	-24%	2%	.	-15%	50µM*
Cc1ccc(Cl)cc1-n1ncc2c(N3CCN(Cc4ccccc4)CC3)ncnc21	42%	-6%	.	.	-22%	5%[59 µM]
COc1cc(OC)cc(Oc2ccc(S(=O)(=O)N3CCCCC3)cc2[N+](=O)[O-])c1	-15%	-27%	12%	.	?	79µM*
SMILES	HP1b chromo inh	BAZ2B block	Sfp inh	L3MBTL1 block	JMJD2A Tudor	G9a block
Fc1cccc(C[n+]2csc3ccccc32)c1	18%	?	20µM*	-12%	79µM*	11µM*
Cc1ccc(OCCOCCNC(C)(C)C)c([N+](=O)[O-])c1	-10%	79µM*	-1%	6%	8.9µM*	14µM*
O=C(CNC(=O)c1sc2ccccc2c1Cl)OCc1ccccc1	85%	22%	-4%	.	47%	76%
COc1ccc(/C(C)=N/NC(=O)CNC(=O)/C=C\c2ccccc2OC)c(OC)c1	58%	-39%	29%	.	16%	2%
C[C@@H]1[C@H](C)CC[C@@]2(C(=O)O)CC[C@]3(C)C(=CC[C@H]4[C@@]5(C)CC[C@@H](O)C(C)(C)[C@@H]5CC[C@@]43C)[C@@H]12	.	.	17%	.	.	8%[21.5 µM]
CNC(=O)c1cnc2sc(N3CCCCCC3)nn2c1=O	-11%	-16%	.	.	-8%	17%[59 µM]
COC(=O)c1ccc(C)c(NC(=O)CCc2ccc(OC)cc2)c1	22%	-6%	89µM*	-5%	-18%	-6%[59 µM]
CCC(C(=O)O)n1c2ccccc2c2cn[nH]c(=O)c21 (stereo unspecified)	30%	4%	6%	.	-12%	45µM*
CC(C)NCC(O)c1ccc(NS(C)(=O)=O)cc1 (stereo unspecified)	83%	-2%	-7%	.	-4%	34%[59 µM]
COc1cc2c(cc1OC)C(COc1ccccc1OC)N(C(C)=O)CC2 (stereo unspecified)	29%	8%	0%	.	-6%	1%
CC(C)c1ccc(NC(=O)CCC(=O)NCc2ccco2)cc1	11%	0%	11%	1%	-17%	26%
COc1ccc(Br)cc1CNC(=O)c1cnc2sc(N3CCCC3)nn2c1=O	-10%	-4%	.	.	-18%	3%[59 µM]
O=C(NCc1ccc(F)cc1)c1cccc2c1C(=O)c1ccc(N3CCOCC3)cc1S2(=O)=O	44%	-7%	.	0%	79µM*	5%[0.501 µM]
CS(=O)(=O)c1ccccc1-c1nnc(NC(=O)c2ccc3ncsc3c2)o1	61%	50µM*	.	21%	56µM*	-14%[2.33 µM]
CCOc1cc(-c2sc(Nc3ccc(CC)cc3)n[n+]2-c2ccccc2)ccc1OC	-12%	?	.	-2%	?	-11%[2.33 µM]
CC(C)C(CC(=O)NCc1ccco1)c1ccco1 (stereo unspecified)	10%	?	28µM*	-15%	-28%	40µM*
COc1ccc(C(c2nnnn2C2CCCCC2)N2CCN(c3ccc(OC)cc3)CC2)cc1 (stereo unspecified)	?	40µM*	3%	.	?	?
O=C(/C(=N/N=C/c1ccc(O)c(O)c1O)c1ccccc1)c1ccccc1	?	32µM*	-96%	20µM*	35µM*	1.1µM*
CCN(CC)c1nc2c(S(=O)(=O)c3cccc(Cl)c3)nnn2c2ccsc12	26%	-1%	.	.	-7%	-3%[59 µM]
CSc1ccc(C(=S)N2CCCCCC2)cc1	42%	-10%	-21%	-4%	-18%	32µM*
CCN(CC)c1ccc(-c2n[nH]c(=S)n2-c2ccccc2)cc1	-3%	-38%	-12%	-17%	20µM*	1.4µM*
CCc1nn(C(C)C(=O)N2CCN(c3cccc(C(F)(F)F)c3)CC2)c(=O)c2cc3occc3n12 (stereo unspecified)	9%	?	.	.	?	-30%[59 µM]
